Our source for the Percent Effect values is ChEMBL document CHEMBL3988442, “University of Dundee, Small-Polar-MMV Screening Library” (2021).

In test [1] the target is T1, Aspartate--tRNA(Asp/Asn) ligase (Mycobacterium tuberculosis (strain ATCC 25618 / H37Rv)) (UniProt P9WFW3). Note: in the data most compounds retested in dose-response had high values.
T1 sequence (whole entry): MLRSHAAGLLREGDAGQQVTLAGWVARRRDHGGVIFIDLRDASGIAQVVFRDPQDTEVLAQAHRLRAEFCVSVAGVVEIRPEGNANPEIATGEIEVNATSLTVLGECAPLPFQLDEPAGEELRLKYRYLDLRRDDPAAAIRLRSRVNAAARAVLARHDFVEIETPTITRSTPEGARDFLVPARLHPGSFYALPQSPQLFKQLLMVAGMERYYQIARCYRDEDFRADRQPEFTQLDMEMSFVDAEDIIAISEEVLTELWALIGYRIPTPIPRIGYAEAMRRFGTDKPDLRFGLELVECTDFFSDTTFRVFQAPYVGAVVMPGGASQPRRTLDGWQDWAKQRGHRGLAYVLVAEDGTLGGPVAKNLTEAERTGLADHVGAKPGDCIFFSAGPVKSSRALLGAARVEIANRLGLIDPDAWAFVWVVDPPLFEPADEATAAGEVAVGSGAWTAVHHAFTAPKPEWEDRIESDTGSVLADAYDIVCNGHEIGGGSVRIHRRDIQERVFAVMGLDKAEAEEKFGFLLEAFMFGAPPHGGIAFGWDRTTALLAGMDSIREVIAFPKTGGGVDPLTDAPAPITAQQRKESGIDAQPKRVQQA
The test can be described thus: Assay for Asp RNA synthetase-1 from Mycobacterium tuberculosis. The test is classed as functional. Details: scale not given: direction of the effect not stated beside the values. The note with it: 30 µM.

In test [2] the target is Shiga toxin 2 (Escherichia coli O157:H7) (UniProt P09385+P09386). The test can be described thus: E. coli 0.157:H7 Shiga Toxin SOP - stx2 screening assay. The test is classed as functional. Details: scale not given: direction of the effect not stated beside the values. The note with it: 30 µM.

Structures are written as SMILES.

With `Cc1ccc(C(C)NC(=O)Nc2ccccc2CN2CCOCC2)o1` (stereo not drawn), the Percent Effect is -6.02% in test [1] and 17.3% in test [2].

`Cc1noc(C)c1CN(C)C(=O)NC1CCN(c2ncccn2)CC1`: the Percent Effect amounted to 0.9% in test [1] and 9.61% in test [2].

As for `O=C(NCc1ccc(-n2cncn2)nc1)c1ccoc1`, the values for the Percent Effect in test [1] and in test [2] were 3.8% and -9.83%, respectively.

For the compound `Cc1cnn(CCNCc2csc(-c3ccc4c(c3)OCO4)n2)c1`, the Percent Effect in test [1] came to 1.41%; in test [2], 23.7%.

Turning to `Cc1cc(CN2CCCC2c2noc(C3CC3)n2)c2ccccc2n1` (stereo not drawn), the Percent Effect in test [1] is 2.68%; in test [2], 9.51%.

Turning to `Cc1ccc(C(=O)Nc2cn[nH]c2)cc1C`, the Percent Effect in test [1] is -2.79%; in test [2], 16.5%.

Take `CCc1ncnc2c1CCN(Cc1ccc(OC)cc1)CC2`: the Percent Effect in test [1] is -0.259%; in test [2], -28%.

With `Cc1ccc(NC(=O)NC(C)c2nc[nH]n2)s1` (stereo not drawn), the values for the Percent Effect in test [1] and in test [2] were 3.94% and 17.2%, respectively.

`c1cnc(N2CCC3(CC2)CN(CC2CC2)c2ccccc23)nc1`: the Percent Effect in test [1] was 3.62%; in test [2], -25%.
